Publication PMC7862700, “An all-to-all approach to the identification of sequence-specific readers for epigenetic DNA modifications on cytosine”

Legend:
Test in all cases: DAPPL (digital affinity profiling via proximity ligation, sequencing); 10 mM Tris-HCl pH 7.5, 50 mM NaCl, 1 mM DTT, 4% glycerol, room temperature, 30 min; GST-TFs on glutathione beads, 16-mer random dsDNA library, 0.1% formaldehyde crosslink after washing; high values mean tight binding
Settings in all cases: protein: recombinant; tags: N-terminal GST; dsDNA, one strand shown
FLI1 = molecular target: T1, FLI1 (Homo sapiens, UniProt Q01543 1-452)
T1 sequence: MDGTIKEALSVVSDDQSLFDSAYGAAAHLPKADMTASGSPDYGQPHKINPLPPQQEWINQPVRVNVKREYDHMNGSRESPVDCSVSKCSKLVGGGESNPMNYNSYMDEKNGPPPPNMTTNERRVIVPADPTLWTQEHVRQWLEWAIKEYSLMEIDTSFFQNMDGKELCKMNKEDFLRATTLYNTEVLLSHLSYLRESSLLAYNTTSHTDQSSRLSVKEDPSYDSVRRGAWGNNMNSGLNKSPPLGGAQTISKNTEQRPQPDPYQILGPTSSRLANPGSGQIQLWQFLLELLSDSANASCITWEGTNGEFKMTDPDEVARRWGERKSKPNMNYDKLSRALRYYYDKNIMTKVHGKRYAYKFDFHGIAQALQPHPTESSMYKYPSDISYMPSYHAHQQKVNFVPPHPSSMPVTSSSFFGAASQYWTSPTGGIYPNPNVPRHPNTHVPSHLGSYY
Summary of the method: (§1)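 Pools were built from human transcription factors expressed in yeast as GST fusions, captured on glutathione beads and DNA-barcoded, along with a tag-only sample. Incubation with 200 nmole of a 16-mer random double-stranded DNA library lasted 30 min at room temperature in Tris/NaCl/DTT/glycerol buffer, and was followed by washing, 0.1% formaldehyde crosslinking, proximity ligation, PCR amplification and Illumina NextSeq500 sequencing. Binding signal is the quotient of each hexamer's read frequency for a factor and its frequency for the tag-only sample.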

GABPA = molecular target: T2, GABPA (Homo sapiens, UniProt Q06546 1-454)
T2 sequence: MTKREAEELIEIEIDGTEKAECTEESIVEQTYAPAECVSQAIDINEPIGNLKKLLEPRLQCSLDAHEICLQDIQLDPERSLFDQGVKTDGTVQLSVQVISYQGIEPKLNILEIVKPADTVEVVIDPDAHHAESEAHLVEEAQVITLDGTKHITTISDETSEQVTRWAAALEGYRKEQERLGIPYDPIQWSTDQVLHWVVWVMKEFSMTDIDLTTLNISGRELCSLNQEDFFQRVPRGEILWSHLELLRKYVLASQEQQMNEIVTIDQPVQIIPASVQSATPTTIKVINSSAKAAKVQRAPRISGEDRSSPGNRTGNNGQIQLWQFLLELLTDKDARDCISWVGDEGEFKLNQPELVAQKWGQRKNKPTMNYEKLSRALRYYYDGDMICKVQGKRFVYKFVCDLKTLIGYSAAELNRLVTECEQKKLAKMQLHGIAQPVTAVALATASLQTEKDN
Summary of the method: as §1

ERG = molecular target: T3, ERG (Homo sapiens, UniProt P11308 1-479)
T3 sequence: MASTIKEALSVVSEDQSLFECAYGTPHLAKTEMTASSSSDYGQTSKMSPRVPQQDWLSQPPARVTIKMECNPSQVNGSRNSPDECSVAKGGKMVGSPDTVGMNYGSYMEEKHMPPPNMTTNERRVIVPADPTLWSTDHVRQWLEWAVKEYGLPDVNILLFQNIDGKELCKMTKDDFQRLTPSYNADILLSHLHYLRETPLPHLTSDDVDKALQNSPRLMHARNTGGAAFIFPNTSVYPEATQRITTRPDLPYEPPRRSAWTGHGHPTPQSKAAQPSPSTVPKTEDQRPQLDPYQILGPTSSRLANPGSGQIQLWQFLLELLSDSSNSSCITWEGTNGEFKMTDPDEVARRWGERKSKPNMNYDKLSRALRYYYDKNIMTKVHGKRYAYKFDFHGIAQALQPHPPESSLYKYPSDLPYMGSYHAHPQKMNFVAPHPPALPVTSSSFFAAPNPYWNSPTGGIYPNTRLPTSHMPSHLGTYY
Summary of the method: as §1

EHF = molecular target: T4, EHF (Homo sapiens, UniProt Q9NZC4 1-300)
T4 sequence: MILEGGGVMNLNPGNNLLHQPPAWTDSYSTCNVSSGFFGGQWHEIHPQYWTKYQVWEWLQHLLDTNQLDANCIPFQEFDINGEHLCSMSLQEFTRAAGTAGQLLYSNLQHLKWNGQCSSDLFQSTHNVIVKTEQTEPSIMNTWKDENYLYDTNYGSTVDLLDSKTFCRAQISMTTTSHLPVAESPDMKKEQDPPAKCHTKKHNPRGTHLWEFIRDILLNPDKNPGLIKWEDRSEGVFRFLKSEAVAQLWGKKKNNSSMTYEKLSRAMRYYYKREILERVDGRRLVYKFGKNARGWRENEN
Summary of the method: as §1

SPI1 = SPI1 (Homo sapiens, UniProt P17947 1-270)
Summary of the method: as §1

SPIB = SPIB (Homo sapiens, UniProt Q01892 1-262)
Chain of SPIB (Q01892 whole entry): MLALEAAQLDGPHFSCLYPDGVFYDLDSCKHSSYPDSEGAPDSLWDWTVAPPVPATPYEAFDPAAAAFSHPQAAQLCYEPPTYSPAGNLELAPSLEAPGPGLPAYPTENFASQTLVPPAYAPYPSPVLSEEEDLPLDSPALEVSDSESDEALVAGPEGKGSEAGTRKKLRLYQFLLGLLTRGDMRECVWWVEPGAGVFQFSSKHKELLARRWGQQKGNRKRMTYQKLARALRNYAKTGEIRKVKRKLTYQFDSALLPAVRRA
Summary of the method: as §1

ETV5 = ETV5 (Homo sapiens, UniProt P41161 1-510)
Chain of ETV5 (P41161 whole entry): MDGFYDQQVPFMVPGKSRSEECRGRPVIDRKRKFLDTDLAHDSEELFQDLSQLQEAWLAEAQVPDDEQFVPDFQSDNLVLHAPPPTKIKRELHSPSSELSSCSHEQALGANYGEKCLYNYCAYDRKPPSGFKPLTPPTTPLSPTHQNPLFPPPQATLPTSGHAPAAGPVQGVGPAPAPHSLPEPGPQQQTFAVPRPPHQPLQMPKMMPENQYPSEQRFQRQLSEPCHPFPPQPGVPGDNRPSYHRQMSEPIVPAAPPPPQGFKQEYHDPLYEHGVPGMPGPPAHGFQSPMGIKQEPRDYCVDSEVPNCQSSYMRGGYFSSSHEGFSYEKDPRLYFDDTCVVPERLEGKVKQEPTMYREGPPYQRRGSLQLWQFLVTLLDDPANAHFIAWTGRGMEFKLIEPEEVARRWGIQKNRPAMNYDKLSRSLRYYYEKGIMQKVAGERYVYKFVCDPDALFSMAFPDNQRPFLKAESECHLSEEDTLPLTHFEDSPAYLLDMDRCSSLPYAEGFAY
Summary of the method: as §1

ELF4 = ELF4 (Homo sapiens, UniProt Q99607 1-663)
Chain of ELF4 (Q99607 whole entry): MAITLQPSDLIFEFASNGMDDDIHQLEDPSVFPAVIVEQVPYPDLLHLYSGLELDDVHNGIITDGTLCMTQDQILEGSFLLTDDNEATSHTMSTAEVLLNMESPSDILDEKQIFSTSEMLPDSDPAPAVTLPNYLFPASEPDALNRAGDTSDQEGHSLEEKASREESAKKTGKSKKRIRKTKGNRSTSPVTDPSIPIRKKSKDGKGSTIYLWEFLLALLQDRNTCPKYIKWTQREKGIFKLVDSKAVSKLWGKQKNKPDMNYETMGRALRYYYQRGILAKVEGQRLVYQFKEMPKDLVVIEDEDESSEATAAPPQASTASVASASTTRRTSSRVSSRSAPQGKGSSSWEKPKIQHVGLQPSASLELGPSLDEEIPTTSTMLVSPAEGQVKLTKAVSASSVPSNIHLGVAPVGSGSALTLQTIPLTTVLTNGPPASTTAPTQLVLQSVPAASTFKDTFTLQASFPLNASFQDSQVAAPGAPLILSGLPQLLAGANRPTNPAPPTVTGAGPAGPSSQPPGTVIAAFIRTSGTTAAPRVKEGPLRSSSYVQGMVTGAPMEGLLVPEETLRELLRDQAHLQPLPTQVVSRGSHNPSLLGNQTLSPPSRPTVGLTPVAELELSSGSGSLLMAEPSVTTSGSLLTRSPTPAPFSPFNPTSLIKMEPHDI
Summary of the method: as §1

ETV2 = molecular target: T5, ETV2 (Homo sapiens, UniProt O00321 1-342)
T5 sequence: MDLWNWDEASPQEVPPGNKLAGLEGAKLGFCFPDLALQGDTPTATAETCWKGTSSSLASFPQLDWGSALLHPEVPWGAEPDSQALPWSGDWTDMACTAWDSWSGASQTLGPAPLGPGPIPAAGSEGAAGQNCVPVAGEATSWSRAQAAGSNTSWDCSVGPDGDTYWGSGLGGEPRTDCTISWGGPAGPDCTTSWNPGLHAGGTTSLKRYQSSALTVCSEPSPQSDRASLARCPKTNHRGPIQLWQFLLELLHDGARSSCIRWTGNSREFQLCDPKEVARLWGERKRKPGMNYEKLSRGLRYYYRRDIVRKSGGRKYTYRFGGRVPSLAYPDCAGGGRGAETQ
Summary of the method: as §1

ELF3 = molecular target: T6, ELF3 (Homo sapiens, UniProt P78545 1-371)
T6 sequence: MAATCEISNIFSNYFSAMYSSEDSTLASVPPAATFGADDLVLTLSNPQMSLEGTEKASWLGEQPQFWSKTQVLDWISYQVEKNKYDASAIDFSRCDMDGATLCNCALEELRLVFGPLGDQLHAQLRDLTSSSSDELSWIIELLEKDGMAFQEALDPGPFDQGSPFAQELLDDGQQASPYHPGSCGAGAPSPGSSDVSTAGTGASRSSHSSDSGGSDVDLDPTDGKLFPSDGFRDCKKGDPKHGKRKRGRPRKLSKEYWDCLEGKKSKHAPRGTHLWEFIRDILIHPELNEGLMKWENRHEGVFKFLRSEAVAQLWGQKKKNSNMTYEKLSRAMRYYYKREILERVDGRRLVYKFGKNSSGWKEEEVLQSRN
Summary of the method: as §1

ETV1 = ETV1 (Homo sapiens, UniProt P50549 1-477)
Chain of ETV1 (P50549 whole entry): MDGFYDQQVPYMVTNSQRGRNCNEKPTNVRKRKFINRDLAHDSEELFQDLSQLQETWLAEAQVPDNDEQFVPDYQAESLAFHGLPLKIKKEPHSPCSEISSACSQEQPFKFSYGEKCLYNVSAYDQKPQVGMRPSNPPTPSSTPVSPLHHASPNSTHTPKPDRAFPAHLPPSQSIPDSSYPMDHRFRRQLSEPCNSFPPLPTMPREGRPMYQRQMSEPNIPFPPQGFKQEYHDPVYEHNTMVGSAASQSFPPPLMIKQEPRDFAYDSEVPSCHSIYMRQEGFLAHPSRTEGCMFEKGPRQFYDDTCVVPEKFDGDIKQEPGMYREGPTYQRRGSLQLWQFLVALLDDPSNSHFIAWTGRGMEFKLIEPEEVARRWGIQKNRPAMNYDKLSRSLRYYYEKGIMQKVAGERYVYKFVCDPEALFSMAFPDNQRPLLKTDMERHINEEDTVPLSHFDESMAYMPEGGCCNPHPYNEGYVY
Summary of the method: as §1

ETV3L = molecular target: T7, ETV3L (Homo sapiens, UniProt Q6ZN32 1-361)
T7 sequence: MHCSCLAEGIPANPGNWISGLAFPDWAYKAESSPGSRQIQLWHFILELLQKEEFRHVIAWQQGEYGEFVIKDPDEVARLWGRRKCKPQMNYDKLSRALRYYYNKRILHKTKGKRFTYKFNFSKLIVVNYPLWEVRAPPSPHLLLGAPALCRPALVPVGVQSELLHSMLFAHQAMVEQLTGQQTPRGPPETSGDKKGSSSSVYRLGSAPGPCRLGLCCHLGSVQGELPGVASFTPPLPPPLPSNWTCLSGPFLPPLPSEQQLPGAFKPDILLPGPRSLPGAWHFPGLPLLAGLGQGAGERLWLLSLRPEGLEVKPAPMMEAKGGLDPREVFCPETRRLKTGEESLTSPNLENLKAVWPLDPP
Summary of the method: as §1

ETV7 = molecular target: T8, ETV7 (Homo sapiens, UniProt Q9Y603 1-341)
T8 sequence: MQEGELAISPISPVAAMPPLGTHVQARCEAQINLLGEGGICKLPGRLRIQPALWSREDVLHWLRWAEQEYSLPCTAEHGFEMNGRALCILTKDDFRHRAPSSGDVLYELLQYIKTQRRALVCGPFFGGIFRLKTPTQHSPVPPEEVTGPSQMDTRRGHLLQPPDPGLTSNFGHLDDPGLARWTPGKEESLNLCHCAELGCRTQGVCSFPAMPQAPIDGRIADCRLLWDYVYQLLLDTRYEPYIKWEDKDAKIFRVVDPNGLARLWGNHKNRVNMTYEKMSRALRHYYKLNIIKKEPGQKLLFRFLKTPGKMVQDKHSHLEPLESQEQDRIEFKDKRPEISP
Summary of the method: as §1

ETV6 = ETV6 (Homo sapiens, UniProt P41212 1-452)
Chain of ETV6 (P41212 whole entry): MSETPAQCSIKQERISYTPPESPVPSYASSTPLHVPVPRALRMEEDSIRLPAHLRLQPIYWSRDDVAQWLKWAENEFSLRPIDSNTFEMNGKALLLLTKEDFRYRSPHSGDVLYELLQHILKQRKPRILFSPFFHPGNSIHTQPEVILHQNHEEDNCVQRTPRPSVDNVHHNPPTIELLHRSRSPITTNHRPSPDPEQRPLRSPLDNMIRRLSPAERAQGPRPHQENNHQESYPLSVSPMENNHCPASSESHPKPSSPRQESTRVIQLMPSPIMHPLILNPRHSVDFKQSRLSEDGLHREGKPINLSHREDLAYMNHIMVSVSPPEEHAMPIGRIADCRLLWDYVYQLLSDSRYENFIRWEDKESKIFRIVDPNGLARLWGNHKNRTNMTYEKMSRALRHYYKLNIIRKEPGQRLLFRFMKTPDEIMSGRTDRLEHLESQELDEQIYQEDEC
Summary of the method: as §1

ELK1 = molecular target: T9, ELK1 (Homo sapiens, UniProt P19419 1-428)
T9 sequence: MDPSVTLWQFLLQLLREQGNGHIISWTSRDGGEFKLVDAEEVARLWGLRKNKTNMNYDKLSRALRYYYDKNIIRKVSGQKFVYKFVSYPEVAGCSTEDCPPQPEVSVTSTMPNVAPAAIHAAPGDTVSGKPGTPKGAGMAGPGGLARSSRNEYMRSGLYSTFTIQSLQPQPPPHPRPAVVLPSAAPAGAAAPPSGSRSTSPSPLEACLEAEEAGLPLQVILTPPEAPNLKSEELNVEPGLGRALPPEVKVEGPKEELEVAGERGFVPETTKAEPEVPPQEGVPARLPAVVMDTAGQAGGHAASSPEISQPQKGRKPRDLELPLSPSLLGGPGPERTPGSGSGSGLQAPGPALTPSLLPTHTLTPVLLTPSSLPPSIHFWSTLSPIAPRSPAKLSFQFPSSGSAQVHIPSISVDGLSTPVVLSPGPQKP
Summary of the method: as §1

ELF1 = ELF1 (Homo sapiens, UniProt P32519 1-619)
Chain of ELF1 (P32519 whole entry): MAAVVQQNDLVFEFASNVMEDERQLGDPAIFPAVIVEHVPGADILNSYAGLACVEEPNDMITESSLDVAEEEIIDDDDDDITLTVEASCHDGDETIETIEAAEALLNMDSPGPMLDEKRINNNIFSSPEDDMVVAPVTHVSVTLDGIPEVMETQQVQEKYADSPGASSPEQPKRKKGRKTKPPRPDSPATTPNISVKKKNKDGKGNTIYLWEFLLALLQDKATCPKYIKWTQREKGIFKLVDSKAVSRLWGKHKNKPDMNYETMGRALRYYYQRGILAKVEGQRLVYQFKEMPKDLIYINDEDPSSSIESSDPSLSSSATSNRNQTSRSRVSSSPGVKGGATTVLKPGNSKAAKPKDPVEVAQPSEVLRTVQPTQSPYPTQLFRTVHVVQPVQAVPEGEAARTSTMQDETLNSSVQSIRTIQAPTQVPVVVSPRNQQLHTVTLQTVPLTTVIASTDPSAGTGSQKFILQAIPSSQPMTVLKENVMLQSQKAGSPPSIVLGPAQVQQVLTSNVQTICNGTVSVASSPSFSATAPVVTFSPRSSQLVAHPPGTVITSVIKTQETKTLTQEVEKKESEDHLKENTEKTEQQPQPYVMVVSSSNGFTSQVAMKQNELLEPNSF
Summary of the method: as §1

ELK3 = molecular target: T10, ELK3 (Homo sapiens, UniProt P41970 1-407)
T10 sequence: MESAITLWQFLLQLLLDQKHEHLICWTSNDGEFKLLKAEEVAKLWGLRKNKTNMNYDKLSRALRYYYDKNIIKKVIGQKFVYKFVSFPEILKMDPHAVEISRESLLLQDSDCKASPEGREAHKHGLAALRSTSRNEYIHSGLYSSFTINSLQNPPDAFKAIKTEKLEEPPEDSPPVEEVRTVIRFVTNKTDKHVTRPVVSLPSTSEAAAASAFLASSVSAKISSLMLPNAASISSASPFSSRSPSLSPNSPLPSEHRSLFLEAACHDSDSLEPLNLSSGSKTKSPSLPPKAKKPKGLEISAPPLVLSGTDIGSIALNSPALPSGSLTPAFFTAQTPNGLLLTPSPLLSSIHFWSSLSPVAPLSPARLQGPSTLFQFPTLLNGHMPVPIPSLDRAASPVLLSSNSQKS
Summary of the method: as §1

ETS2 = molecular target: T11, ETS2 (Homo sapiens, UniProt P15036 1-469)
T11 sequence: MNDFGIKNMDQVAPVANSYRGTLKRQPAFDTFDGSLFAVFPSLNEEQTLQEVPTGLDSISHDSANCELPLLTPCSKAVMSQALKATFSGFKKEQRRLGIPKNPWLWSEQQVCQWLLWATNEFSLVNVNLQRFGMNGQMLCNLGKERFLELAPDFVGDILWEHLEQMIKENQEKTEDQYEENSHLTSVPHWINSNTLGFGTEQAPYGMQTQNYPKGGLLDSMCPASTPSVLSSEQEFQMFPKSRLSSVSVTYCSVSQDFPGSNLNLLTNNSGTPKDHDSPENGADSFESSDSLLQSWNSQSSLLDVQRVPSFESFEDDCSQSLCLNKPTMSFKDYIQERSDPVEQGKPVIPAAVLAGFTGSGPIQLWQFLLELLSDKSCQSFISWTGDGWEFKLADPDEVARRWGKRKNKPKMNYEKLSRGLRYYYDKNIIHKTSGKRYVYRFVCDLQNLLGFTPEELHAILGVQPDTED
Summary of the method: as §1

ETV3 = molecular target: T12, ETV3 (Homo sapiens, UniProt P41162-2 1-143)
T12 sequence: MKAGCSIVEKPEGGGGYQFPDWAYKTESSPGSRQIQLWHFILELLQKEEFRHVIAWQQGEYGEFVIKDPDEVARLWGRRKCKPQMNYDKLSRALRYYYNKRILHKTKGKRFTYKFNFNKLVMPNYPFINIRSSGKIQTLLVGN
Summary of the method: as §1

Sequence	binding signal (FLI1)	binding signal (GABPA)	binding signal (ERG)	binding signal (EHF)	binding signal (SPI1)	binding signal (SPIB)	binding signal (ETV5)	binding signal (ELF4)	binding signal (ETV2)	binding signal (ELF3)	binding signal (ETV1)	binding signal (ETV3L)	binding signal (ETV7)	binding signal (ETV6)	binding signal (ELK1)	binding signal (ELF1)	binding signal (ELK3)	binding signal (ETS2)	binding signal (ETV3)
TGTGGC	1.05 fold enrichment (6-mer frequency, TF over GST control)	1.03 fold enrichment (6-mer frequency, TF over GST control)	1.07 fold enrichment (6-mer frequency, TF over GST control)	1.02 fold enrichment (6-mer frequency, TF over GST control)	1.14 fold enrichment (6-mer frequency, TF over GST control)	1.09 fold enrichment (6-mer frequency, TF over GST control)	1.01 fold enrichment (6-mer frequency, TF over GST control)	1.02 fold enrichment (6-mer frequency, TF over GST control)	1.23 fold enrichment (6-mer frequency, TF over GST control)	1.02 fold enrichment (6-mer frequency, TF over GST control)	1.05 fold enrichment (6-mer frequency, TF over GST control)	1.06 fold enrichment (6-mer frequency, TF over GST control)	1.01 fold enrichment (6-mer frequency, TF over GST control)	1.19 fold enrichment (6-mer frequency, TF over GST control)	–	–	–	–	–
AGTGTC	1.01 fold enrichment (6-mer frequency, TF over GST control)	1.07 fold enrichment (6-mer frequency, TF over GST control)	1.08 fold enrichment (6-mer frequency, TF over GST control)	1.14 fold enrichment (6-mer frequency, TF over GST control)	1.16 fold enrichment (6-mer frequency, TF over GST control)	1.01 fold enrichment (6-mer frequency, TF over GST control)	1.06 fold enrichment (6-mer frequency, TF over GST control)	1.07 fold enrichment (6-mer frequency, TF over GST control)	1.02 fold enrichment (6-mer frequency, TF over GST control)	1.11 fold enrichment (6-mer frequency, TF over GST control)	1.02 fold enrichment (6-mer frequency, TF over GST control)	–	1.16 fold enrichment (6-mer frequency, TF over GST control)	1.01 fold enrichment (6-mer frequency, TF over GST control)	1.07 fold enrichment (6-mer frequency, TF over GST control)	1.06 fold enrichment (6-mer frequency, TF over GST control)	1.01 fold enrichment (6-mer frequency, TF over GST control)	1.09 fold enrichment (6-mer frequency, TF over GST control)	1.07 fold enrichment (6-mer frequency, TF over GST control)
